In PubChem BioAssay:
Values without a mark were called inactive. The rule behind the calls is not given here.

biological target: Pantothenate synthetase (Mycobacterium tuberculosis (strain ATCC 25618 / H37Rv)) (UniProt P9WIL5); assay: Recombinant Mtb pantothenate synthetase (PanC) inhibitors, coupled enzyme, confirmatory (AID 375); details: coupled enzyme assay; at 10 µM, stronger effect = higher value;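 note: 0% = full reaction with vehicle and 100% = no enzyme background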
Sequence (P9WIL5 whole entry, looked up): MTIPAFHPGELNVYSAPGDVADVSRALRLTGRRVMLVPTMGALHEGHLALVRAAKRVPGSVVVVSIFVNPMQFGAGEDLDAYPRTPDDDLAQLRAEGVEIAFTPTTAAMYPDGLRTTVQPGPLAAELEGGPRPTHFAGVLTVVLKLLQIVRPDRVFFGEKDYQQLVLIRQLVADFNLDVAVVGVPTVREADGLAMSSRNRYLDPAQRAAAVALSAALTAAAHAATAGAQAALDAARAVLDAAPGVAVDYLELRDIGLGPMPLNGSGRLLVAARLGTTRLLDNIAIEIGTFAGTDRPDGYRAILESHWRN

SMILES | inhibition
O=C(Cn1ncc2c(=O)oc3ccccc3c21)NCC1CCCO1 (stereo not given) | 4%
O=C(Nc1cccnc1)c1cc2c(ccc3ccccc32)o1 | 0%
O=C(CSc1nnc2ccccn12)NCCN1C(=O)CSC1=O | 0%
Nc1nc(-c2ccccc2)cc(C(F)(F)F)n1 | 5%
Cc1cnc(C(=O)Nc2ccc(N3CCOCC3)cc2)cn1 | 4%
CCC(Sc1nc2n[nH]c(C)c2c(=N)n1-c1cc(Cl)ccc1C)C(=O)N1CCOCC1 (stereo not given) | 0%
CC(=O)O[C@@]12CO[C@@H]1C[C@H](O)[C@@]1(C)C(=O)[C@H](O)C3=C(C)[C@@H](OC(=O)[C@H](O)[C@@H](NC(=O)OC(C)(C)C)c4ccccc4)C[C@](O)([C@@H](OC(=O)c4ccccc4)[C@H]21)C3(C)C | 0%
Cc1ccc(CCNC(=O)C2CCCN2S(=O)(=O)c2ccc3c(c2)CCC(=O)N3)cc1 (stereo not given) | 6%
Cc1nnc(SCc2cn3ccsc3n2)n(N)c1=O | 0%
CN(C)c1ccc(C=NCC2(O)CCOC(C)(C)C2)cc1 (stereo not given) | 3%
O=C(NCc1n[nH]c(=S)n1-c1ccc(F)cc1)c1ccco1 | 0%
COc1ccc2c(=O)c3c(=O)n(Cc4ccco4)c(C(C)C)nc3oc2c1 | 0%
CC(=O)Nc1cccc(NC(=O)C2CCCN2C(=O)Nc2ccc(C)cc2)c1 (stereo not given) | 0%
CC1CC(C)CN(CCCNC(=O)COc2cc(=O)n(C)c3ccccc23)C1 (stereo not given) | 0%
CCOC(=O)c1ccc(NC(=O)CSCc2ccco2)cc1 | 0%
